Molecular target: UCHL1, P09936
Assay: median log2 fold change of GCK-ALFA target abundance (FLAG IP / Myc IP barcode read proportion) (log2 ratio); each designed protein is fused to an ALFA-tag nanobody in HEK293 cells to bring the named protein to FLAG-tagged glucokinase (GCK); Myc marks an untargeted standard; higher = target protein stabilised (more abundant)
Details: target protein: 3xFLAG-MCP-GCK-ALFA reporter; HEK293 landing pad (RPLP)
Summary of the method: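 HEK293 landing-pad cells received a recombined binder library fused to the ALFA nanobody and were induced with 2 μg mL^−1 doxycycline, then transfected with a plasmid encoding a FLAG-tagged target and a Myc-tagged standard. Lysates were collected after 48 h for anti-FLAG and anti-Myc immunoprecipitation, and the circular RNA barcodes were reverse transcribed, amplified and sequenced. Target abundance for each binder is the median log2 ratio of FLAG to Myc barcode read proportions. Barcodes had to reach a proportion of at least 10^−7 in both replicates, each binder needed at least 3 barcodes per replicate, a pseudocount of 10^−6 was applied, and the two replicates were pooled.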

Sequence of UCHL1, P09936 (P09936 whole entry, looked up, the tested form may be a part): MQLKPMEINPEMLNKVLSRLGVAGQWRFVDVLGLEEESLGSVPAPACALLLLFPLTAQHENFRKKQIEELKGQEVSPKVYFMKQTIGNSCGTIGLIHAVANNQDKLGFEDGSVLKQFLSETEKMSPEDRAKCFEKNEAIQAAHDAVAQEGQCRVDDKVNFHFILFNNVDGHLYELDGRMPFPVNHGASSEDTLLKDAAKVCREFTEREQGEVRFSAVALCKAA

Row | Binder | median log2 fold change
1 | uchl1_2_7572 (protein) KTVFVGVKVTLTAYDEKTGKTYKSTRTLIFTESALEAAAKEIEELALNFQDAVGVPVKVDVHVVSTDEEVLKRLKELLEKMAKKLAKKGIEVNISGEVVK | -0.571
2 | uchl1_2_7571 (protein) ETVFVGVLVTLRARDAETGKEYRSRRTFIFTEDSIEALAEEIRELALAFQADVGVPVTVDIHIYSTKKEVVEKTKKVLEEMAKELAKEGITVNITGTVVK | -0.528
3 | uchl1_89_7576 (protein) AEARAQAARARLRAVLAATRAEVERLLARLGEVDPALRAAFDAFFAAAEAAIADPSTAAAALAAAEAAARRLVELAPPEYRASFRLATGRLLNLLRGYAA | -0.0383
4 | uchl1_89_7578 (protein) EAARLAAARARLRRVLAATRAEVERLLARLGEVPPELRAAFDAFFAAAEAAIADPSTAAEALAAAEAAARRLVELAPPEYRASFRLATGRLLNALRGYAA | 0.184
5 | uchl1_89_7583 (protein) EEEREAAARARLRAILAATRAALERLIARWGVRDPEAQAALDALFANAERAIADPSTAAEALAKAEEAARRLLALAPPEKRADVRLATGRLLNALLGYVA | -0.0264
6 | uchl1_2_7573 (protein) KTVFVGIKVTLEAYDEKTGKTYRSTRTLIFTEEALEKAAEEVKELALNFKDAVGVPVTVNVHIVSTDEEVLERLKKLLEEMAKELAKEGITVNISGEVVK | -0.366
7 | uchl1_89_7577 (protein) EEERLEAARERLRRILARTRAEVERLLARLGEVPPELRAALDAFFAAAEAAIADPSTAEAALAEAEAAARRLVELAPPEYRASFRLALGRLVNALLGYAA | 0.111
8 | uchl1_89_7587 (protein) EEARREAARARLERVLAKTRARLEALLARMGAPDPAMVAALDALFDAARTALADPATAEAALAEAEAAARRLVELAPEEVKASVRLATGRLVIALRGYLA | -0.0889
9 | uchl1_89_7575 (protein) EAARREAARARLRRILAATEARVAALLARLGEVPPELAAARDAFFAAARAAIDDPATAAAALAAAEAAARRLVELAPPEYRASFRLATGRLLNALRGWAA | 0.127
10 | uchl1_89_7586 (protein) EEERLAAARARLRRILAATRAELERLIASLGVRDPALEAALAAFFAHARRAIEDPATAEEALAAAEAAARELLALAPPEKRADFRLATGRLLNALLGYRA | 0.158
11 | uchl1_89_7580 (protein) EEERLRRARERLRRVLEATRAEVERLIARLGEPDPALVAAAEELFAAAEAALEDPERAAEYLARAEAAARRLVELAPPERRASFRLAVGRLVNTLLGYAA | 0.043
12 | uchl1_89_7584 (protein) EEARRAAARERLRRVLAATRERLEALMAKWGVADPEAVAALEELFRHAELAIEDPERAEEALAKAEEAAKRLLALAPEERRADVRMATGRLLNRLLGYVA | -0.114
13 | uchl1_89_7574 (protein) DPRLDPATAARLRAIAERTEAALRRILTKAGVPQATIDAFLALVRAAADTTIADRAAAPAQLAALEAALRALTARVDPATAANVRLAMGPLLRLLEGVAQ | -0.0395
14 | uchl1_89_7582 (protein) EEERLARAREHLRRVLAKTRAALDRLIARLGEPDPELVAAHEELLAAAEAAIADPERAEEYLAKAEEAAVRLVELAPPERRASFRLAVGRLINTLLGYAA | -0.405
15 | uchl1_89_7581 (protein) EAARLERAKAKLRAVLAATRAALDRLIARLGEPDPALVAARDALFAAAEAAIADPARAAEYLARAEAAARRLVELAPPERRASFRLAAGRLVNTLLGFAA | -0.302
16 | uchl1_89_7579 (protein) EEERLARARERLRRVLAATRAELARLEARIGEVSPELAAARDALFAAAEAAIADPALAAAQLEAAEAAARRLVALTPPELRASVRLATGRLLNRLLGYAA | -0.16
